KB-3-1 cytotox = kills parental KB-3-1 adenocarcinoma cells; KB-3-1 viability, CellTiter-Glo ATP luminescence, 72 h; Potency, µM (highest dose often 46.1 µM), actives largely listed as cytotoxic; 1.4% of 400,000 active; AID 1347075; note: % is set by controls: 0 for no effect and ±100 for the full control effect; nearly all actives have a fitted effect of over 60% in size
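Parental KB-3-1 adenocarcinoma cells in phenol-red-free DMEM with 10% FBS were pin-treated with compounds at several concentrations, incubated 72 h at 37 °C, and viability read by CellTiter-Glo luminescence; concentration-effect curves were fitted after normalization.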
ELG1 repair inh = ELG1-dependent DNA repair inhibition; AID 504467; 2.3% of 330,000 active; Potency, µM (titrated, usually from 46.1 µM), for inactives: at the highest dose activity change, negative = inhibition, usual class: inhibitors; HEK293T ELG1-luciferase reporter, luminescence, 16 h; DNA damage induced by 5-fluorouridine; note: % is set by controls: 0 for no effect and ±100 for the full control effect; nearly all actives have a fitted effect of over 55% in size
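Luminescence from the luciferase reporter, measured 30 min after ONE-Glo reagent at room temperature, was the read-out. Beforehand, 2,000 cells per well were exposed for 16 hr at 37 °C to 5-fluorouridine together with compound or vehicle.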
MCF10A rereplic = induces DNA re-replication in MCF 10a normal breast cells; MCF 10A DNA re-replication, Hoechst nuclear intensity, 48 h; Potency, µM (series often up to 46.1 µM), for the others: top-dose activity, positive = re-replication, most hits filed as activators; 2.9% of 350,000 active; note: % of control where 0% means no effect; nearly all actives have a fitted effect of over 50% in size
KB-V1 cytotox = KB-V1 MDR subline cytotoxicity; 3.4% of 400,000 active; Potency, µM (top dose mostly 46.1 µM), usual class: cytotoxic; AID 1347076; KB-V1 MDR cells viability, CellTiter-Glo, 72 h; note: % is set by controls: 0 for no effect and ±100 for the full control effect; nearly all actives have a fitted effect of over 60% in size
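KB-V1, DMEM (no phenol red) + 10% FBS; cpd pin-transferred, titration series; 72 h, 37 degrees C; CellTiter-Glo, luminescence. Data normalized, curve-fit.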
SW480 rereplic = DNA re-replication induction in SW480 cells; AID 624297; SW480 DNA re-replication, Hoechst DNA content imaging, 48 h; 1.8% of 340,000 active; Potency, µM (series often up to 46.1 µM), without a hit: at the top dose re-replication activation, actives largely listed as activators; note: % of control where 0% means no effect; nearly all actives have a fitted effect of over 55% in size
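Readout is total intensity of Hoechst-stained nuclei, excited at 405 nm and collected at 500-530 nm. Compound treatment lasted 48 hr at 37 C in 5% CO2 before staining.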
Active calls of the source: *; [ ] = dose if it differs, or a comment. In the library only some 8.2% were active in any assay of this set; here they are far more common. Calls come from the whole dose curve; as a rule, active = well fitted curve in the direction sought with a large enough effect; inconclusive = small, poorly fitted or top-dose-only effect, or another doubt; inactive = no such curve, though single readings can be large; an effect the other way counts as inactive or inconclusive. Potency is the fitted concentration of half-maximal effect.

`O=C(NCc1ccccc1)c1cccc(COc2ccc(Cl)cc2)c1` gave KB-3-1 cytotox inactive, ELG1 repair inh inconclusive, MCF10A rereplic 8%, KB-V1 cytotox 18µM* and SW480 rereplic 9%.
Screening O=C(N/N=C/c1ccc2c(c1)OCO2)C1COc2ccccc2O1 (centres undefined) returned KB-3-1 cytotox inactive, ELG1 repair inh -15%, MCF10A rereplic 9%, KB-V1 cytotox 10µM* and SW480 rereplic 0%.
Screening COc1cc(OC)c(NS(=O)(=O)c2cc(-c3cnc(C4CC4)o3)ccc2C)cc1Cl returned KB-3-1 cytotox inactive and KB-V1 cytotox inactive.
`O=c1c(Cl)c(Cl)cnn1Cc1nnc(-c2ccc(Cl)cc2)o1` gave KB-3-1 cytotox inconclusive, ELG1 repair inh inconclusive, MCF10A rereplic 5.8µM*, KB-V1 cytotox inactive and SW480 rereplic 3.7µM*.
COc1cc(/C=N/NC(=O)c2ccc(COc3ccccc3Cl)o2)cc(Br)c1O was read as KB-3-1 cytotox inactive, ELG1 repair inh -6%, MCF10A rereplic 7%, KB-V1 cytotox inactive and SW480 rereplic -12%.
`Cc1cc(N=Cc2c(O)n(-c3cccc(C(F)(F)F)c3)c(=O)c3ccccc23)no1` gave KB-3-1 cytotox inactive, ELG1 repair inh 9.2µM*, MCF10A rereplic -4%, KB-V1 cytotox inactive and SW480 rereplic -6%.
Screening COCCOC(=O)c1c(C)oc2ccc(NS(=O)(=O)c3ccc(F)cc3)cc12 returned KB-3-1 cytotox inactive, ELG1 repair inh inconclusive, MCF10A rereplic 1%, KB-V1 cytotox 5.2µM* and SW480 rereplic -1%.
`O=C1C=C(c2ccc(CO)cc2)C[C@@H](c2ccc3c(c2)OCO3)C1` gave KB-3-1 cytotox inactive, ELG1 repair inh inconclusive, MCF10A rereplic 0.58µM*, KB-V1 cytotox inactive and SW480 rereplic -21%.
Screening O=C(N/C(=C/c1ccc(Cl)cc1)c1nc2ccccc2[nH]1)c1ccco1 returned KB-3-1 cytotox inactive, ELG1 repair inh 2%, MCF10A rereplic inconclusive, KB-V1 cytotox 12µM* and SW480 rereplic -2%.
For COc1ccc(C(=O)OCC(=O)c2c[nH]c3ccccc23)cc1OC the results were KB-3-1 cytotox inactive, ELG1 repair inh inconclusive, MCF10A rereplic 19%, KB-V1 cytotox inactive and SW480 rereplic -7%.
`CCOc1ccc2nc(N/C(N)=N/C(=S)Nc3ccc(C)c(C)c3)nc(C)c2c1` gave KB-3-1 cytotox inactive, ELG1 repair inh 1%, MCF10A rereplic 5%, KB-V1 cytotox inactive and SW480 rereplic -1%.
For Cn1nc(C(=O)NNC(=O)c2cccc(Cl)c2)ccc1=O the results were ELG1 repair inh 9%, MCF10A rereplic -3% and SW480 rereplic -1%.
For COc1cc(S(=O)(=O)Nc2ccc3nc(C)sc3c2)ccc1NC(C)=O the results were KB-3-1 cytotox inactive, ELG1 repair inh -9%, MCF10A rereplic 1%, KB-V1 cytotox inactive and SW480 rereplic -2%.
COc1ccccc1NC(=O)c1cc(-c2ccc(OC)c(OC)c2)nc2ccccc12 was read as KB-3-1 cytotox inactive, ELG1 repair inh -6%, MCF10A rereplic 14%, KB-V1 cytotox inactive and SW480 rereplic 16%.
`Cc1cccc(N2CCN(C(=O)COc3cccc4c3OC(C)(C)C4)CC2)c1C` gave KB-3-1 cytotox inactive, ELG1 repair inh 26µM*, MCF10A rereplic 8%, KB-V1 cytotox inactive and SW480 rereplic 2%.
`CC(NC(=O)CN1C(=O)COc2ccc(Cl)cc21)c1ccccc1` (centres undefined) gave KB-3-1 cytotox inactive and KB-V1 cytotox inactive.
`C/C(=N\NC(=O)C1COc2ccccc2O1)c1ccc(C)o1` (centres undefined) gave KB-3-1 cytotox inactive, ELG1 repair inh 11%, MCF10A rereplic 3%, KB-V1 cytotox inactive and SW480 rereplic 0%.
`CC(C)Oc1ccccc1-c1nc(SCC(=O)c2ccc(F)cc2)n[nH]1` gave KB-3-1 cytotox inactive and KB-V1 cytotox inactive.
`Cc1ccc(Cc2c(-c3ccc(Br)cc3)nc3cc(C)ccn23)cc1` gave KB-3-1 cytotox inconclusive and KB-V1 cytotox inactive.
Screening CSCc1cc(C(=O)NC2CC2)c(N)s1 returned KB-3-1 cytotox inactive and KB-V1 cytotox inactive.
`O=C(Nc1ccc2c(c1)[C@H]1C[C@@H](CC(=O)N3CCOCC3)O[C@@H](CO)[C@H]1O2)C1CCOCC1` gave KB-3-1 cytotox inactive and KB-V1 cytotox inactive.
CC1=Nc2ccc(C)cc2/C1=C/c1c(N)n2c(S(=O)(=O)C(C)C)nsc2nc1=O was read as KB-3-1 cytotox inactive, ELG1 repair inh 4%, MCF10A rereplic inconclusive, KB-V1 cytotox inactive and SW480 rereplic 13%.
`O=C(c1ccc(C(F)(F)F)n(Cc2ccc(Cl)cc2)c1=O)N1CCOCC1` gave KB-3-1 cytotox inactive, ELG1 repair inh 16%, MCF10A rereplic 3%, KB-V1 cytotox inactive and SW480 rereplic -21%.
`COc1cc(-c2cnc3c(NC=O)cc(-c4ccccc4)cn23)cc(OC)c1OC` gave KB-3-1 cytotox inconclusive and KB-V1 cytotox inactive.
`COc1ccc(C(=O)NC(=S)Nc2ccccc2N2CCOCC2)cc1Br` gave KB-3-1 cytotox inactive, ELG1 repair inh inconclusive, MCF10A rereplic inconclusive, KB-V1 cytotox 16µM* and SW480 rereplic -1%.
COc1ccc(S(=O)(=O)N2Cc3ccccc3CC2C(=O)Nc2cc(Cl)ccc2Cl)cc1 (centres undefined) was read as KB-3-1 cytotox inactive and KB-V1 cytotox inactive.
`Cc1cc(C)cc(NC(=O)CSc2nnc(-c3ccccc3C)o2)c1` gave KB-3-1 cytotox inactive, ELG1 repair inh 2%, MCF10A rereplic 12%, KB-V1 cytotox 12µM* and SW480 rereplic -4%.
COc1ccccc1N1CCN(C(=O)C2CCC(CNS(=O)(=O)c3ccc(NC(C)=O)cc3)CC2)CC1 (centres undefined) was read as KB-3-1 cytotox inactive, ELG1 repair inh inconclusive, MCF10A rereplic 8%, KB-V1 cytotox inactive and SW480 rereplic inconclusive.

Source: PubChem BioAssay (National Center for Advancing Translational Sciences (NCATS))
